High-throughput results (PubChem BioAssay)
The entries come from a sample that favours hits as a whole.
ST2 inh: blocks human ST2 binding to IL-33; 78,000 tested, 2.3% active; inhibition, % for hits at 17 µM; Q01638; AlphaLISA ST2-Fc/biotin-IL-33 interaction, 1 h; in the data active means inhibition above about 30%
Target sequence (Q01638 whole entry, looked up): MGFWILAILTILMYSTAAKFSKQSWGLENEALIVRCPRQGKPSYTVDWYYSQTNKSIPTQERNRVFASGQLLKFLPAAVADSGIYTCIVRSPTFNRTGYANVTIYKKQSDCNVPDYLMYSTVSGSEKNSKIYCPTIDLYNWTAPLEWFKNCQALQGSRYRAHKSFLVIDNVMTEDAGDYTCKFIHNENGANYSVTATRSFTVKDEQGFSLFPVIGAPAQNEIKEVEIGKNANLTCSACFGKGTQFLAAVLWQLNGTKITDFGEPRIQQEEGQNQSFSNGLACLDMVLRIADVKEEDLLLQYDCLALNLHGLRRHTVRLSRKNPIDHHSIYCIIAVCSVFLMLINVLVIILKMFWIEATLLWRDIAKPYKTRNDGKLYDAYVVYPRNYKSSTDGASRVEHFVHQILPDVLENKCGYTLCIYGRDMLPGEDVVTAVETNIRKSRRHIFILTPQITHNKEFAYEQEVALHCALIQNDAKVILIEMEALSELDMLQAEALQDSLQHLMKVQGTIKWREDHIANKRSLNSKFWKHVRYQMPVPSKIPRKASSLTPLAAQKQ
Active calls of the source: *; i = inactive; ! = not active in a repeat.

SMILES | ST2 inh
COc1ccc2oc(=Nc3ccccc3OC)c(C(N)=O)cc2c1 | i
Cc1noc(NS(=O)(=O)c2ccc(NC(=O)COc3ccc(Cl)cc3)cc2)c1C | i
CCOc1cc(/C=C2/Sc3ccccc3C2=O)ccc1O | 59.0%*
Cc1ccc(Nc2nnc(-c3ccc(C)c(S(=O)(=O)NCCO)c3)c3ccccc23)cc1 | i
COc1ccc(-c2csc(/C(C#N)=C/c3ccccc3OC)n2)cc1 | 40.0%*
CCn1c2ccccc2c2cc(NC(=O)CSc3cc(=O)n(C)c4ccccc34)ccc21 | i
CCc1ncc(C(=O)N(C)Cc2ccccc2C(F)(F)F)cn1 | i
O=C(O)c1ccc(CN2Cc3[nH]cnc3C[C@H]2c2nc(-c3cccc([N+](=O)[O-])c3)no2)cc1 | i
CCOc1ccc(-n2c(SCc3ccc(F)cc3)nc3c(c2=O)SCC3)cc1 | i
COc1ccc(NC(=O)c2ccc(Cl)cc2)cc1 | i
CC/C=C\CCO[C@@H]1O[C@H](CO)[C@@H](O)[C@H](O)[C@H]1O | 31.0%*
Cc1ccc(F)c(-c2ncccc2C(=O)N2CCCC2)c1 | i
O=[N+]([O-])c1ccc(NS(=O)(=O)c2ccc(Br)cc2)cc1 | i
CCN(CC)Cc1cnc2c(C(=O)Nc3ccc(OC)cc3C)cnn2c1 | i
Cc1ccc(NC(=O)c2ccccc2-c2nc3ccccc3[nH]2)cc1 | i
OCCC1CN(Cc2cccc(-n3cccn3)c2)CCN1Cc1cccs1 (stereo unspecified) | i
O=c1[nH]c2c(s1)C1c3cc([N+](=O)[O-])ccc3OCC1CS2 (stereo unspecified) | i
N=c1c2c3c(sc2ncn1Cc1ccccc1)CCCC3 | i
O=C1NC(=O)N(c2ccccc2)C(=O)C1C(c1ccccc1)c1ccccc1 (stereo unspecified) | i
CCOc1ccc(/C=C2\N=C(c3ccc(Br)cc3)OC2=O)cc1 | i
O=C(NCCC1=CCCCC1)c1ccc2c(c1)OCO2 | i
Cc1c(N=Cc2cc([N+](=O)[O-])ccc2N2CCCCC2)c(=O)n(-c2ccccc2)n1C | 44.0%*
NNC(=O)C1CC1c1ccccc1 (stereo unspecified) | i
COc1ccc(Nc2cc(C)nc3c(C)c(C)ccc23)cc1OC | i
CC(=O)N1N=C(c2ccc(F)cc2)Cn2c1nc1c2c(=O)n(C)c(=O)n1C | 55.0%*
SMILES | ST2 inh
COc1ccc(C2C(C(=O)NCCN(C)C)c3cc(OC)c(OC)cc3C(=O)N2C)cc1 (stereo unspecified) | 33.0%*
O=C1NC(=O)/C(=C\c2cccc([N+](=O)[O-])c2)S1 | i
COc1ccc2cc3cc(C(=O)NCCCN4CCCCCC4)oc3nc2c1 | 31.0%*!
CCN1CCN(C(=O)c2ccc(Cl)c(Cl)c2)CC1 | i
COc1ccc(C2(CNC(=O)c3ccc([N+](=O)[O-])cc3)CCCC2)cc1 | i
COc1ccc(C2SCC(=O)N2c2ccccc2)cc1 (stereo unspecified) | i
COc1cccc2c1OCC(C(=O)NCCc1nc3ccccc3s1)C2 (stereo unspecified) | i
Cc1ccc(S(=O)(=O)N2CCN(S(=O)(=O)c3ccccc3)C2)cc1[N+](=O)[O-] | i
CCOc1ccc(N2C(=O)C3CC(C)=C(C)CC3C2=O)cc1 (stereo unspecified) | i
COc1ccc(CNC(=O)C2CCN(C(=O)c3ccc(F)cc3)CC2)cc1 | i
COCC(=O)Nc1cc(C(=O)N(C)Cc2cc3ccccc3s2)c2c(c1)nc(C1CCC1)n2C | i
N#CC1=C(N)Oc2c(c(=O)[nH]c3ccccc23)C1c1cc(Br)cs1 (stereo unspecified) | i
CCCS(=O)(=O)N1CCC(C(=O)NCCCN2CCC(C)CC2)CC1 | i
CC(C)OCCCNC(=O)c1cc2cc3ccc(Cl)cc3nc2o1 | i
CN=c1scc(-c2ccc(Cl)cc2)n1C | i
O=C(NC1CCCCCCC1)c1ccccc1 | i
COc1ccc(OC)c(C2CC(c3ccc(Br)cc3)=NN2C(C)=O)c1 (stereo unspecified) | i
CCOC(=O)C1C(=O)C=C(c2ccc(OC)c(OC)c2)CC1c1ccc(F)cc1 (stereo unspecified) | i
COc1ccc(CN2CCN(Cc3cccc([N+](=O)[O-])c3)CC2)c(OC)c1OC | i
Cc1cc(C)n(CC(=O)NC2CC(=O)N(CCCc3ccccc3)C2)n1 (stereo unspecified) | i
Oc1cc(O)cc(/C=C/c2ccc(O)c(O)c2)c1 | 33.0%*
Cc1cc(N2CCN(C)CC2)nc2ccc(NC(=O)/C=C/c3cccc(Cl)c3)cc12 | i
CCOC(=O)c1cccc(NC(=O)N[C@H]2CO[C@H]3[C@@H]2OC[C@H]3OC(=O)Nc2ccccc2)c1 | i
O=c1[nH]c2ccccc2n1C1=CCN(c2nccc(N3CCC(O)C3)n2)CC1 (stereo unspecified) | i
O=C(Nc1ccccc1I)c1ccc(Cl)cc1[N+](=O)[O-] | 30.0%*
SMILES | ST2 inh
Cc1c(N=Cc2cc([N+](=O)[O-])ccc2N(C)C2CCCCC2)c(=O)n(-c2ccccc2)n1C | 47.0%*
COc1ccc2oc(=Nc3ccc(C(C)=O)cc3)c(C(N)=O)cc2c1 | 40.0%*
Cc1ccc(Cl)cc1NS(=O)(=O)c1ccc2[nH]c(=O)c(=O)[nH]c2c1 | i
O=C(Cn1nc(-c2ccccc2)ccc1=O)NCc1cccnc1 | i
CCN(c1ccccc1)S(=O)(=O)c1ccc2c(c1)CCN2C(=O)C1CC1 | i
CCc1nc2cccnc2n1C1CCN(S(=O)(=O)c2ccc(C(C)(C)C)cc2)CC1 | i
O=[N+]([O-])c1ccc(OCCO)c(OCCO)c1 | i
Cc1ccc(-c2ccc(CCC(=O)O)[nH]2)cc1 | 35.0%*
CCSc1nc(CC(=O)N(C)CCc2scnc2C)cs1 | i
COc1ccc2cc(C3CN(S(=O)(=O)C4CC4)CCO3)ccc2c1 (stereo unspecified) | i
O=C(COc1ccc2c(c1)CCCC2)NCCc1ccccc1 | i
Cc1nc2ccccc2c2c1C(=O)N(c1ccc3c(c1)OCO3)C2=O | 51.0%*
NS(=O)(=O)c1ccc(NC(=O)c2cncc(Br)c2)cc1 | i
CC(C)(C)NCCCOc1ccc(Br)cc1Cl | i
CCCn1ncc(C(=O)N2CCC3(CN(C)C(=O)O3)C2)c1C (stereo unspecified) | i
CCOc1ccc2c(=O)c(-c3nc4ccccc4s3)coc2c1 | 30.0%*
Cc1ccc(-c2cccc(C(=O)NCCn3ccnc3)c2)o1 | i
CC1=NN(c2ccccc2)C(=O)C1C(c1cccc(Cl)c1)C(C#N)C#N (stereo unspecified) | 62.0%*
CCCn1cnc2cc(NCc3cccs3)ccc21 | i
CC(C)CSCc1ccc2oc(C(=O)O)cc2c1 | i
O=C(O)CNc1cc(-c2ccccc2C(F)(F)F)c2cc[nH]c2n1 | i
COc1ccc(Nc2cc(C)nc3c(C)c(C)ccc23)cc1 | i
COc1ccc(CCNC(=O)C(C)Oc2ccc(Cl)cc2Cl)cc1OC (stereo unspecified) | i
CC(=O)Oc1ccc2c(=O)c(Oc3ccccc3)c(C)oc2c1OC(C)=O | i
CC(C)c1cc(NC2CC(=O)N(CC(C)(C)C)C2)nc(C(F)(F)F)n1 (stereo unspecified) | 31.0%*
Cc1cc(Cl)ccc1NC(=O)CSc1cccc2cccnc12 | i
CCOc1ccc(-n2c3nc(=O)n(C)c(=O)c-3cc3ccccc32)cc1 | i
N#C/C(=C\c1ccc(-c2ccc3c(c2)C(=O)NC3=O)o1)c1nc2ncc(Br)cc2[nH]1 | 33.0%*
CC(=O)Nc1ccc(S(=O)(=O)N2CCN(C/C=C/c3ccccc3)CC2)cc1 | i
